Structures are written as SMILES. Among all 190,000 compounds or so, about 930 (0.49%) were called active. The list shows a part of the results. Measured potencies and affinities stand elsewhere. Values without a mark were called inactive.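 The calls were made as follows: active = z-score of insulin promoter reporter brightness in nuclei below -3 at 5 µM, with at least 500 cells counted; inconclusive = wells with under 500 cells, flagged as toxic or sparse; inactive = the rest.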

The assay in a line: decrease of insulin promoter-GFP reporter – imaging, high-content screening, mouse beta cells (AID 1628). The note with it: MIN6 insulin promoter GFP reporter, at 5 µM, stronger effect = lower value.
Consider `CCCNc1c(F)c(F)c2c(C)c3ccccc3nc2c1F`, for which the z-score is 5.94.
The figure for `CCOc1ccc2nc(C)cc(Nc3cccc([N+](=O)[O-])c3)c2c1` is -3.35 (active).
The figure for `Cc1nc2c(ccc3nc(NC(=O)C4CC4)sc32)s1` is 2; for `CCOC(=O)N1CCN(S(=O)(=O)c2ccc3c(c2)oc(=O)n3C)CC1` it is 3.1.
With `O=C(NCCc1csc(-c2ccccc2)n1)c1ccccc1F`, the z-score was 4.15.
The figure for `CSc1ccc(NC(=O)Nc2cccn(Cc3ccccc3)c2=O)cc1` is -5.72 (active); for `Cc1c2ccccc2nc2c(F)c(NC(C)C)c(F)c(F)c12` it is 9.6.
Take `COc1ccccc1N/C=C/c1onc(C)c1[N+](=O)[O-]`: the z-score is 4.57.
The figure for `CCCCC(=O)NC(c1cccs1)c1cc(Cl)c2cccnc2c1O` (stereo not given) is -5.86 (active); for `CCn1ncc(Br)c1C(=O)Nc1sc2c(c1C(N)=O)CCC2` it is 3.46.
For `O=C(CC(=O)Nc1ccccn1)Nc1ccccn1` the value was -0.03; for `CCOc1cc(/C=N/Nc2nc3ccccc3[nH]2)cc(Br)c1OCC(=O)N(C)C`, -3.72 (active).
Regarding `CC(C)/C=C1\CC/C(=C\c2ccc(N(C)C)cc2)C1=O`, the z-score was 3.08.
The figure for `CCCCSc1cc(C)nc2ncnn12` is 0.8; for `O=C(NCCCN1CCCCCC1)C1CC(=O)N(C2CCCC2)C1` (stereo not given) it is 4.02.
For `Cc1ccc(N2CCN(C3=NC(=O)/C(=C\c4cccs4)S3)CC2)cc1`, the z-score was -4.27 (active).
For `Cc1cc(OCC(=O)NCc2cccnc2)ccc1[N+](=O)[O-]` the value was -4.17 (active); for `COc1cc(N=Nc2cccc(S(N)(=O)=O)c2)c2ccccc2c1N`, 5.92.
The figure for `COc1ccc(CCNc2ncnc3cc(OC)c(OC)cc23)cc1OC` is -3.22 (active).
The figure for `CCN(CC)c1ccc(/C=C/c2cc(-c3ccccc3)c3ccccc3n2)cc1` is 15.3; for `Cn1cc(C(N)=O)c2ccccc21` it is 0.12.
In the case of `COc1ccc(NC(=O)CSc2nnnn2C)c([N+](=O)[O-])c1`, the z-score was 0.83.
The figure for `CC1CC(C)CN(C(=O)C(NS(=O)(=O)c2ccc3c(c2)oc(=O)n3C)C(C)C)C1` (stereo not given) is -5.42 (active); for `Cc1ccn2c(NC3CCCCC3)c(C)nc2c1` it is 3.89; for `Fc1ccc(OCCOCCNCC2CCCO2)cc1` (stereo not given) it is 1.23.
For the compound `CCCCN(C)C1=CC2=CC(=C(C#N)C#N)CCC2CC1` (stereo not given), the z-score is 16.
For `CCn1c(SCC(=O)c2c[nH]c3ccccc23)nc2cc(S(=O)(=O)N3CCOCC3)ccc21` the value was 3.09; for `CCN(CC)CC(O)COc1ccc2c(c1)c(C(C)=O)c(C)n2-c1ccccc1` (stereo not given), -3.02 (active).
The figure for `CCC(=O)Nc1ccc(C(=O)OCC(=O)c2ccc(C)c([N+](=O)[O-])c2)cc1` is 3.37.
The figure for `COc1cccc(NC2C=CS(=O)(=O)C2)c1` (stereo not given) is 1.43; for `CCNC(=S)NS(=O)(=O)c1ccc(Cl)cc1` it is -3.8 (active); for `CC(C)(C)C(=O)/C=c1\s/c(=C\c2ccc(-c3ccc([N+](=O)[O-])cc3)o2)c(=O)n1CC(=O)NC(N)=O` it is 17.1.
On to `Cn1c(=O)c(N)c2c3c(c(Br)ccc31)C(=O)c1ccccc1-2`, for which the z-score was 16.9.
Turning to `Cc1ccc(S(=O)(=O)Cn2nnnc2C(CC(C)C)N2CCN(c3ccccc3)CC2)cc1` (stereo not given), the z-score is -4.77 (active).
For `CCCn1c(=N)n(CCOc2ccc(OC)cc2)c2ccccc21`, the z-score was -4.79 (active).
As for `O=C(OCN1C(=O)c2ccccc2C1=O)c1ccco1`, the z-score is -1.25.
With `CCc1ccc(C(O)(c2ccccc2OC)C(CN2CCOCC2)c2ccccc2)cc1` (stereo not given), the z-score is -3.08 (active).
For `COc1ccc(C(NC(C)=O)c2ccc3cccnc3c2O)c(OC)c1` (stereo not given) the value was -5.39 (active).
Turning to `CCOc1cc(C)c(S(=O)(=O)Nc2ccc3cn[nH]c3c2)cc1C`, the z-score was 4.24.
In the case of `CCCNC(=O)c1cc(OC)c(OC)cc1[N+](=O)[O-]`, the z-score is -4.31 (active).
The figure for `CC(C)N1CCc2c(sc(NC(=O)c3cc4cc([N+](=O)[O-])ccc4s3)c2C(N)=O)C1` is 7.47; for `Cc1cccc(OCCNc2nc3c(c(=O)n(C)c(=O)n3C)n2C)c1` it is 4.22.
For `CCCN1C(=O)c2cccc3c(N4CCCCC4)ccc(c23)C1=O` the value was 3.75; for `CCN1C(=O)/C(=C/c2ccc(N3CCCC3)cc2)NC1=S`, 15.8.
On to `CCOc1ccccc1OCCCCCc1c(C)n[nH]c1C`, for which the z-score is -3.04 (active).
As to `COc1cc(/C=N/NC(=S)Nc2cccc(Cl)c2C)ccc1OCC(=O)N1CC(C)OC(C)C1` (stereo not given), the z-score was -3.25 (active).
As for `Cc1cc(N2CCC(C(=O)N3CCN(c4cccc(C)c4C)CC3)CC2)n2ncnc2n1`, the z-score was -4.36 (active).
With `CC(=O)c1c(C)[nH]c(-c2ccccc2)nc1=S`, the z-score was 5.61.
For `Cc1ccc(-c2cc(C(F)(F)F)n3nc(C(=O)NCCCn4ccnc4)cc3n2)cc1C` the value was -5.59 (active); for `COCCN1CN(S(=O)(=O)c2ccccc2)c2nc3ccccc3nc21`, 3.14; for `Cn1c(SCC(=O)NC2CCCCCC2)nnc1-c1cccs1`, 2.42.
The figure for `CC(=O)c1n[nH]nc1Nc1nc(C)cc(C)n1` is 0.61; for `O=C(c1cccc([N+](=O)[O-])c1)N1CCCN(C(=O)c2cccc([N+](=O)[O-])c2)CC1` it is -7.17 (active).
The figure for `CN1CCS/C1=C/C=C1/SC(=S)N(Cc2ccccc2)C1=O` is 12.1; for `Cc1csc(NC(=O)CN(C)S(=O)(=O)c2cccc3cccnc23)n1` it is 3.05.
As for `CCCCn1c(O)c(/C=C/C=C/C=Nc2ccccc2)sc1=S`, the z-score was 4.72.
As to `Cc1cc(C)nc(SCC(=O)Nc2ccc(N3CCOCC3)c(Cl)c2)n1`, the z-score is -11 (active).
Consider `Cc1ccc(OCC2Cn3c(nc4c3c(=O)n(C)c(=O)n4C)O2)cc1` (stereo not given), for which the z-score is -6.54 (active).
The figure for `c1ccc2nc(-c3ccc4c(c3)OCO4)ccc2c1` is -0.48.
The figure for `COc1ccc(S(=O)(=O)N2CCCCC2)cc1NC(=O)CSc1ncnc2ccccc12` is -4.48 (active); for `CCOC(=O)CC1C(=O)NCCN1c1nc2ccc(C)cn2c(=O)c1/C=C1\SC(=S)N(C(C)CC)C1=O` (stereo not given) it is 15.3.
On to `Cc1noc(C)c1CS(=O)(=O)c1ccc(Br)cc1`, for which the z-score was 3.18.
The figure for `CN1/C(=C\C(=O)C[n+]2ccc3ccccc3c2)C(C)(C)c2ccccc21` is -4.73 (active); for `CCOC(=O)Cc1csc(NC(=O)c2sc3nc4c(C)cc(C)cc4cc3c2N)n1` it is 4.73.
With `NCCCC[C@@H]1NC(=O)[C@H](CCC(=O)O)NC(=O)c2cc([N+](=O)[O-])cc(I)c2NCC[C@@H](C(N)=O)NC1=O`, the z-score is -4.01 (active).

The record behind these values is PubChem BioAssay AID1628 (Sanford-Burnham Center for Chemical Genomics, 2009).
